From PubChem BioAssay (EPA / NIEHS)
Values joined by “and” are separate entries in the source; they are usually repeats but may differ in a detail not shown here. Equal values may be shown once. Results filed as inconclusive are left out. More than one record can exist for a structure, and the calls need not agree. Active and inactive are the calls of the source. Rule for the calls, unless noted: active = hit-call score of the fitted dose curve at least 0.9, where 1 is the maximum; inactive = score below 0.9.

Experiments:
[1] = read-out: Interleukin-8 (IL8), CXCL8 (gene 3576); assay: BSK_3C_IL8: BioMAP Diversity Plus: 3C Assay for Interleukin-8 (IL8) Biomarker Activity (AID 2283020); settings: primary human endothelial cells (HUVEC); actives raise or lower the signal
Procedure, shortened: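 Human vascular endothelial cells (umbilical vein) in the 3C system; IL-8 level detected by ELISA at 24 h post-dose, with DMSO as baseline.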

[2] = read-out: Monokine induced gamma interferon (MIG), CXCL9 (gene 4283); assay: BSK_3C_MIG: BioMAP Diversity Plus: 3C Assay for Monokine induced gamma interferon (MIG) Biomarker Activity (AID 2283021); settings: primary human endothelial cells (HUVEC); actives raise or lower the signal;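 for AC50: MIG protein level measured by immunoassay in the treated endothelial cultures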
Procedure, shortened: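 After 24 h of treatment, human umbilical vein endothelial cultures (3C system) had their MIG biomarker level determined by ELISA, with DMSO serving as negative control.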

[3] = read-out: Matrix Metallopeptidase 1 (MMP1), MMP1 (gene 4312); assay: BSK_BE3C_MMP1: BioMAP Diversity Plus: BE3C Assay for Matrix Metallopeptidase 1 (MMP1) Biomarker Activity (AID 2283024); settings: primary human bronchial epithelial cells; actives raise or lower the signal
Procedure, shortened: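 Dose cells, wait 24 h, run MMP1 ELISA; cells are human bronchial epithelial primaries. Both increases and decreases relative to DMSO counted.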

[4] = read-out: Pselectin, SELP (gene 6403); assay: BSK_4H_Pselectin: BioMAP Diversity Plus: 4H Assay for Pselectin Biomarker Activity (AID 2283026); settings: primary human endothelial cells (HUVEC); actives raise or lower the signal
Procedure, shortened: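 Human vascular endothelium from umbilical vein; P-selectin measured by ELISA at 24 h post-dose, with cytotoxicity checked by sulforhodamine B total-protein staining in parallel cultures (0.1% SRB after 10% TCA fixation, read at 560 nm).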

[5] = BSK_4H_SRB: Viability Assessment in the BioMAP Diversity Plus: 4H Assay (AID 2283027); settings: primary human endothelial cells (HUVEC);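 note: cells exposed to compound for 24 h before staining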;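 for AC50: curves fitted both ways versus DMSO so AC50 may be loss or gain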
Procedure, shortened: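 Human umbilical vein endothelial cells, 24 h after chemical dosing; total protein measured by 0.1% sulforhodamine B staining after 10% TCA fixation, read at 560 nm. Bidirectional fitting against DMSO.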

[6] = BSK_BE3C_SRB: Viability Assessment in the BioMAP Diversity Plus: BE3C Assay (AID 2283028); settings: primary human bronchial epithelial cells;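 for AC50: fitted both ways so AC50 may mark signal gain or loss versus DMSO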
Procedure, shortened: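 Cells (human bronchial epithelial, primary) are treated with chemicals, and after 24 h the parallel cultures are fixed in 10% TCA. These are then stained with 0.1% SRB and read at 560 nm. Gain or loss of signal is fitted relative to DMSO.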

[7] = read-out: Thrombomodulin, THBD (gene 7056); assay: BSK_3C_Thrombomodulin: BioMAP Diversity Plus: 3C Assay for Thrombomodulin Biomarker Activity (AID 2283029); settings: primary human endothelial cells (HUVEC); actives raise or lower the signal
Procedure, shortened: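 Thrombomodulin ELISA, human primary HUVEC, 24 h post-dose; data fitted in both directions relative to DMSO.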

[8] = BSK_3C_SRB: Viability Assessment in the BioMAP Diversity Plus: 3C Assay (AID 2283023); settings: primary human endothelial cells (HUVEC);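 note: fitted both ways against DMSO so a hit may be signal rise or drop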
Procedure, shortened: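 Absorbance at 560 nm of sulforhodamine B-stained (0.1%) total protein served as a cytotoxicity readout in human umbilical vein endothelial cells, 24 h after chemical treatment. Signal was fitted bidirectionally relative to DMSO.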

[9] = biological target: human Vitamin D Receptor (VDR), VDR (gene 7421) (UniProt P11473); assay: ATG_VDR_TRANS: Attagene TRANS-FACTORIAL HepG2 Assay for human Vitamin D Receptor (VDR) (AID 2283022; active = hit-call score of the fitted dose curve at least 0.9, where 1 is the maximum)
human Vitamin D Receptor (VDR), VDR (gene 7421), sequence (P11473 whole entry, looked up, the tested form may be a part): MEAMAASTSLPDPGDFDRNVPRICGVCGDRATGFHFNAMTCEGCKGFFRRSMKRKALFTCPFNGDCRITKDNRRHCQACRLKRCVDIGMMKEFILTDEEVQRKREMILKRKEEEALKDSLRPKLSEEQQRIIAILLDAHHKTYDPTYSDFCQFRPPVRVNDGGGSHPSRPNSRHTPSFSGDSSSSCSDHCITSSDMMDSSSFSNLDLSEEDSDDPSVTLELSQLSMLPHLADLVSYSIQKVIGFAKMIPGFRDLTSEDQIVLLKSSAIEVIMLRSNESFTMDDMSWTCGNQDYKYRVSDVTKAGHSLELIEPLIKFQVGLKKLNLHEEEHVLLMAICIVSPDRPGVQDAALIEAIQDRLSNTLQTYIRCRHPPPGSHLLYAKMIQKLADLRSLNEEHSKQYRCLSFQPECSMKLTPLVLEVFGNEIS
Procedure, shortened: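 Steps: transfect HepG2 with GAL4-UAS-driven reporter constructs; dose compounds 24 h; isolate RNA, reverse-transcribe, PCR-amplify with 6-FAM-labelled primer extension and HpaI digestion; quantify fragments by capillary electrophoresis relative to DMSO.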

[10] = BSK_3C_Vis: BioMAP Diversity Plus: 3C Assay for Morphology Visualization (AID 2283025); settings: primary human endothelial cells (HUVEC);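 note: fitted both ways so gain or loss versus DMSO counts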
Procedure, shortened: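 Endothelial cells from human umbilical vein were treated with test chemicals for 24 h and inspected by light microscopy for changes in cell conformation.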

Measured: AC50

C=C(C)C(=O)OCC(F)(F)C(F)(F)C(F)(F)F
not listed: [8] | [9] | [10]
inactive: all other assays above

C=CC(=O)OCC(F)(F)C(F)(F)C(F)(F)C(F)(F)COC(=O)C=C
active: [1] 23.6 µM and 44.4 µM | [2] 23.5 µM and 26.4 µM | [8] 34.8 µM and 24.8 µM | [3] 20.4 µM and 20.5 µM | [4] 20.6 µM and 28.9 µM | [5] 47.1 µM and 44.8 µM
inactive: [6] | [7]

OCCCC(F)(F)C(F)(F)C(F)(F)F
not listed: [8] | [9] | [10]
inactive: all other assays above

FC(F)(F)C(F)(F)C(F)(F)C(F)(F)C(F)(F)C(F)(F)C(F)(F)I
not listed: [9] | [10]
inactive: all other assays above

COC(=O)C1CCC(C(=O)OC)CC1 (centres undefined)
inactive: [9]

O=C(O)C(F)(F)C(F)(F)C(F)(F)C(F)(F)C(F)(F)C(F)(F)C(F)(F)C(F)(F)C(F)(F)C(F)(F)C(F)(F)C(F)(F)C(F)(F)F
not listed: [8] | [9] | [10]
inactive: all other assays above

C=CC(=O)OCC(F)(F)C(F)(F)C(F)(F)C(F)(F)C(F)(F)C(F)(F)C(F)(F)F
not listed: [8] | [9] | [10]
inactive: all other assays above

O=C(O)C(F)(F)C(F)(F)OC(F)(F)F
not listed: [8] | [9] | [10]
inactive: all other assays above

CCCCNc1ccccc1
not listed: [8] | [9]
inactive: all other assays above

NC(=O)C(F)(F)C(F)(F)C(F)(F)C(F)(F)F
inactive: [1] | [2] | [3] | [4] | [5] | [6] | [7]
active: [7] 38.8 µM

O=S(=O)(O)C(F)(F)C(F)(F)C(F)(F)C(F)(F)C(F)(F)C(F)(F)C(F)(F)F
active: [3] 8.64 µM and 15.6 µM
not listed: [8] | [9] | [10]
inactive: all other assays above

O=C(O)C(F)(F)C(F)(F)C(F)(F)C(F)(F)C(F)(F)C(F)(F)C(F)(F)C(F)(F)C(F)(F)C(F)F
active: [8] 47.3 µM and 49.5 µM | [5] 48.6 µM and 45.8 µM | [6] 21 µM and 20.7 µM | [7] 49.3 µM and 46.1 µM
inactive: [1] | [2] | [3] | [4]

c1ccc(B(c2ccccc2)c2ccccc2)cc1
inactive: [9]

C=CC(F)(F)C(F)(F)C(F)(F)C(F)(F)C(F)(F)C(F)(F)C(F)(F)C(F)(F)C=C
not listed: [9] | [10]
inactive: all other assays above

FC1CC(F)(F)C(F)(F)C1(F)F (centres undefined)
not listed: [9] | [10]
inactive: all other assays above

FC(F)(F)C(F)(F)C(F)(F)CI
not listed: [9] | [10]
inactive: all other assays above

FC(F)(I)C(F)(F)C(F)(F)C(F)(F)I
inactive: [7]
active: [1] 46.1 µM and 53.1 µM and 53.3 µM | [2] 52.8 µM and 46.1 µM and 55.3 µM | [3] 44 µM and 50.6 µM and 22.7 µM | [4] 47.9 µM and 30 µM and 44.7 µM | [5] 56.2 µM and 42.7 µM and 50.5 µM | [6] 50.1 µM and 43.1 µM and 44.2 µM

OC[C@@H](O)[C@@H](O)[C@H](O)[C@@H](O)CO
inactive: [9]

O=S(=O)(OCC(F)F)C(F)(F)F
not listed: [8] | [9] | [10]
inactive: all other assays above

O=C(C=Cc1ccccc1)OCC=Cc1ccccc1
inactive: [9]
